Laboratory results: the supplement of paper PMC12819154, “High-throughput peptide-centric local stability assay extends protein–ligand identification to membrane proteins, tissues and bacteria” (Nature Structural & Molecular Biology, 2025)

compound: CN[C@@H]1C[C@H]2O[C@@](C)([C@@H]1OC)n1c3ccccc3c3c4c(c5c6ccccc6n2c5c31)C(=O)NC4 [staurosporine]; assay: log2 fold change of tryptic peptide abundance, ligand vs vehicle (limited proteolysis) (log2 ratio); higher = more trypsin-susceptible (destabilized); conditions: ligand concentration: 20 uM; sample: mouse liver crude lysate; replicate design: treated separately

Sequence of UniProt Q924L1 (Q924L1 whole entry): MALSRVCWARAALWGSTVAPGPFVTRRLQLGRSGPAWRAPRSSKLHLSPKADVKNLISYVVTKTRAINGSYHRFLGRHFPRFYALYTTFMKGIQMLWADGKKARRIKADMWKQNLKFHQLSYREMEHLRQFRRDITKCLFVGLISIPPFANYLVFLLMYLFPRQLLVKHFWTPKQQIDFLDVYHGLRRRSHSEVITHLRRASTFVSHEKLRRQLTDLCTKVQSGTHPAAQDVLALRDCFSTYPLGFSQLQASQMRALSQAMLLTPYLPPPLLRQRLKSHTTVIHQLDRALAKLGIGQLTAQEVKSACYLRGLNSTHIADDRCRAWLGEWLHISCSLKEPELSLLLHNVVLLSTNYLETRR
Sequence of UniProt P31750 (P31750 whole entry): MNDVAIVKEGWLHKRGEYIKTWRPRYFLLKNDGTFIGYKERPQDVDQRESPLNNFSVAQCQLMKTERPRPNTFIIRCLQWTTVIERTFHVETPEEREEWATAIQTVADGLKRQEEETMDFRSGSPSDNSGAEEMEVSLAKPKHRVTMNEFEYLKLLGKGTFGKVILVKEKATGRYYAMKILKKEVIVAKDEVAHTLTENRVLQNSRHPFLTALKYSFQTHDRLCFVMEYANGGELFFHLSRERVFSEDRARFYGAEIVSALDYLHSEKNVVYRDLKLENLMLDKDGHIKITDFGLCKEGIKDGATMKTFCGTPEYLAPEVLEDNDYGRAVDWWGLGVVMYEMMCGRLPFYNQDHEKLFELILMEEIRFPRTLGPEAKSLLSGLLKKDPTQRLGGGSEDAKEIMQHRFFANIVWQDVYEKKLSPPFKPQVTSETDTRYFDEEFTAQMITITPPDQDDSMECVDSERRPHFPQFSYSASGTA
Sequence of UniProt Q62393 (Q62393 whole entry): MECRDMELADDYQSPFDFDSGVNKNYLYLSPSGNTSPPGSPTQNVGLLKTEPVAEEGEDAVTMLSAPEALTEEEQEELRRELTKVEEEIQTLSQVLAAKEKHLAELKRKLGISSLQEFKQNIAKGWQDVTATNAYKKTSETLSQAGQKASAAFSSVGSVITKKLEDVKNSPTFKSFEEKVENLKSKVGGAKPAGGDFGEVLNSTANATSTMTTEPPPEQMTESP
Sequence of UniProt O09110 (O09110 whole entry): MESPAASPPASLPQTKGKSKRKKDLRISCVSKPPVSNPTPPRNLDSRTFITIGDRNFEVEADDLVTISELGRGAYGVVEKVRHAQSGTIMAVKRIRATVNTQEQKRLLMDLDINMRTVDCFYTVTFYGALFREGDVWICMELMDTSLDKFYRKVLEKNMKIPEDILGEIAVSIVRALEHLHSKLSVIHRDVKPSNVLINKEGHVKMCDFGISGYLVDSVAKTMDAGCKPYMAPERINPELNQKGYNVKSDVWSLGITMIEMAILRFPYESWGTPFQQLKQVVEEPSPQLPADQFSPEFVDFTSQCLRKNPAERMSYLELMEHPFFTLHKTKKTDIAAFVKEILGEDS
Sequence of UniProt Q9D8V0 (Q9D8V0 whole entry): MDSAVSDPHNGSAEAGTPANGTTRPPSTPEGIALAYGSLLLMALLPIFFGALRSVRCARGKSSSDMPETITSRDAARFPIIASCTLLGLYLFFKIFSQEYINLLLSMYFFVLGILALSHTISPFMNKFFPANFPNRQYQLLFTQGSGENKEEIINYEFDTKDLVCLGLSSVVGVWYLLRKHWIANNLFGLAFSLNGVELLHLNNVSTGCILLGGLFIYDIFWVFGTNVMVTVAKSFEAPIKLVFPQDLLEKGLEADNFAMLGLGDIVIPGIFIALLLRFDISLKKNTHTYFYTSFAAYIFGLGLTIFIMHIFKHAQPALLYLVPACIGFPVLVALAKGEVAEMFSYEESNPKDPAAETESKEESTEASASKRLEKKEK
Sequence of UniProt P24456 (P24456 whole entry): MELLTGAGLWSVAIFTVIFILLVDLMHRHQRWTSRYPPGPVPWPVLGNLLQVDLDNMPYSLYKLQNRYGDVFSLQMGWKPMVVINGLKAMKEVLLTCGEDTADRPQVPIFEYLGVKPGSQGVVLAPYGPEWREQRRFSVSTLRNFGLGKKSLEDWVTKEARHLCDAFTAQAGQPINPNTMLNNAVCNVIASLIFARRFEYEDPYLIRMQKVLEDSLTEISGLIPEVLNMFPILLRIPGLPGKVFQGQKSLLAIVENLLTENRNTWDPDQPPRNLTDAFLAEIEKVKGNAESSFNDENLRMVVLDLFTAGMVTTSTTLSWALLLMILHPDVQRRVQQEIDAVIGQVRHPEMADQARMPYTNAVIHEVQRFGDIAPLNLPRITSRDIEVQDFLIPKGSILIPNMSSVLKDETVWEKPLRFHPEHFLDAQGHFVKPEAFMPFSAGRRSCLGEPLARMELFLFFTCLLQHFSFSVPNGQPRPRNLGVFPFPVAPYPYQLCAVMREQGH
Sequence of UniProt P09813 (P09813 whole entry): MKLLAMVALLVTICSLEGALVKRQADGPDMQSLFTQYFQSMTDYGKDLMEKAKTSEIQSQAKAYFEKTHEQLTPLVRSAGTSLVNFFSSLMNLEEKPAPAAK
Sequence of UniProt O54988 (O54988 whole entry, looked up): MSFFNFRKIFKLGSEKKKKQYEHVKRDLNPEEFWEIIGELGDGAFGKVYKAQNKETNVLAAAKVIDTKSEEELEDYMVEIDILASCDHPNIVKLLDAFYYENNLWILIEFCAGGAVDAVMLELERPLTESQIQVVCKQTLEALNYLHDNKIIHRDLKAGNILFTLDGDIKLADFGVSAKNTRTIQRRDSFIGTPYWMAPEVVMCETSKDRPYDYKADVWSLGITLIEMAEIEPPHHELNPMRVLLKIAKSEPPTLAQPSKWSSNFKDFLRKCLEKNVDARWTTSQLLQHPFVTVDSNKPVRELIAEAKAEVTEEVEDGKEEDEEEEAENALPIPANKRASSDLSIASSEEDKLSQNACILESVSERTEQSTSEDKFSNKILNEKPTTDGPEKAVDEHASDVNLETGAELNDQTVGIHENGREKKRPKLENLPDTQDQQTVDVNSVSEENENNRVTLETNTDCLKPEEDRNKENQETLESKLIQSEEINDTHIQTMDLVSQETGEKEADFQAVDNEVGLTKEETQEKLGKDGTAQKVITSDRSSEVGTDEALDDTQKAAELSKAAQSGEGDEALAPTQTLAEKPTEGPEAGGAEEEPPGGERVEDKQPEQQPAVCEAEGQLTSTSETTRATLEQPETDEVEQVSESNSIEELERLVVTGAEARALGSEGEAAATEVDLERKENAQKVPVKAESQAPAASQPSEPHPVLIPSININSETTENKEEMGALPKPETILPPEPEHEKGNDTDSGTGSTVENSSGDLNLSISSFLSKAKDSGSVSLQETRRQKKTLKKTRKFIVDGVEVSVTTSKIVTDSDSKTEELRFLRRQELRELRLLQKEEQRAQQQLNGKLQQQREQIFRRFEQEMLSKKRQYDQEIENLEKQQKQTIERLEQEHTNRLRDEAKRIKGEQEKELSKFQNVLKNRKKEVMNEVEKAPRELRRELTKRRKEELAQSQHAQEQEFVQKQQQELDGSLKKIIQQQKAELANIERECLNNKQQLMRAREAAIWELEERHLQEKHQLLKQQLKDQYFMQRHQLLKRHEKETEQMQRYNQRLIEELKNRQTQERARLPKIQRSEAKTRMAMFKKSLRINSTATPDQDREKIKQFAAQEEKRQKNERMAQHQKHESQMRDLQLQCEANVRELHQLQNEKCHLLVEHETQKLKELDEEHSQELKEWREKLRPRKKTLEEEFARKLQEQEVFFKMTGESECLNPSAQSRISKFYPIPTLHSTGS
Sequence of UniProt Q9DCN1 (Q9DCN1 whole entry): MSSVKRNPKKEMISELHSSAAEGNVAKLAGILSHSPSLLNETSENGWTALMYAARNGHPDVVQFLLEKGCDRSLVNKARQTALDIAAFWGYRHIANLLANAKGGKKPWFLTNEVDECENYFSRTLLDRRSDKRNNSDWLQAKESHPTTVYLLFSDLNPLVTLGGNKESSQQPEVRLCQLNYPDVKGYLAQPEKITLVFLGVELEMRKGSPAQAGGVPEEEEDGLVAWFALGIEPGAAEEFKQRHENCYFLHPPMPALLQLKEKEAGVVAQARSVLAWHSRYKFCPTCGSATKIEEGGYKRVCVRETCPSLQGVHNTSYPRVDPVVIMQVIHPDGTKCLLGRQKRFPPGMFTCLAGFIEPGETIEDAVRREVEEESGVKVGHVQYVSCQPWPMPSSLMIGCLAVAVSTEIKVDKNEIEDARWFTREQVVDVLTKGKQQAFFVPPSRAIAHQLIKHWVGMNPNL
Sequence of UniProt Q9DBM2 (Q9DBM2 whole entry): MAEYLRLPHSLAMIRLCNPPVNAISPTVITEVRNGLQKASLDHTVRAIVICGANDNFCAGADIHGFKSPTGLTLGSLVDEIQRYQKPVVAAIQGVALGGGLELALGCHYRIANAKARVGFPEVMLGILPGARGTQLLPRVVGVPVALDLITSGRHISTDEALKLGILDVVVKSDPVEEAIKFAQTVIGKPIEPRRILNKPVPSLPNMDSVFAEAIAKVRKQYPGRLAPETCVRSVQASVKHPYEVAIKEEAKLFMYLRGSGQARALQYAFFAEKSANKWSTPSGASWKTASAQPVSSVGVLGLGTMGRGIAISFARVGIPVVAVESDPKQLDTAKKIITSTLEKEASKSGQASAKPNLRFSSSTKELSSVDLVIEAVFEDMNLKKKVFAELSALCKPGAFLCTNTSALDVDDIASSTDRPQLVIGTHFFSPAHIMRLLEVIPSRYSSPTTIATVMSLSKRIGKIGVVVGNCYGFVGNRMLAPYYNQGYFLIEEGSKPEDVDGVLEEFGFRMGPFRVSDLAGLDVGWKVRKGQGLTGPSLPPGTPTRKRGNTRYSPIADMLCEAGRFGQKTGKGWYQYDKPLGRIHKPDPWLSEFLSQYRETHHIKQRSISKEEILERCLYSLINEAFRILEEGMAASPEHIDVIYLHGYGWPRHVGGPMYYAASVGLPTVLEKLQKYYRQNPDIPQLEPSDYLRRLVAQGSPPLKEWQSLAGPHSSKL

Target	log2 fold change
UniProt Q9JI11 (peptide sequence: ATATQLLQHPFVK, peptide start residue: 270)	-3.07
UniProt O54909 (peptide sequence: YLASYLKR, peptide start residue: 242)	-1.31
UniProt P47911 (peptide sequence: HQEGEIFDTEK, peptide start residue: 235)	0.281
UniProt P47962 (peptide sequence: GAVDGGLSIPHSTK, peptide start residue: 165)	0.536
UniProt Q9WV60 (peptide sequence: LCDSGELVAIKK, peptide start residue: 75)	-4.12
UniProt Q9CZW4 (peptide sequence: ALDFGNGLQMLGQKPK, peptide start residue: 144)	0.538
UniProt O70551 (peptide sequence: SAEHYTETALDEIR, peptide start residue: 113)	-2.75
UniProt O88455 (peptide sequence: LLVSGFWGVAR, peptide start residue: 390)	0.757
UniProt O35945 (peptide sequence: TVAMQISQK, peptide start residue: 491)	-0.312
UniProt Q9D0I9 (peptide sequence: GFDILGIKPVQR, peptide start residue: 648)	0.372
UniProt Q91XU3 (peptide sequence: VYIGEEEKK, peptide start residue: 252)	-1.32
UniProt Q3UHJ0 (peptide sequence: DLKVENILLHDR, peptide start residue: 176)	-4.22
UniProt O88630 (peptide sequence: MNTLANRFPAVNSLIQR, peptide start residue: 205)	0.676
UniProt O09110 (peptide sequence: TFITIGDR, peptide start residue: 48)	-0.503
UniProt P20444 (peptide sequence: LGCGPEGER, peptide start residue: 581)	-2.63
UniProt Q9EPJ9 (peptide sequence: DVTTFFSGK, peptide start residue: 289)	0.513
UniProt Q62073 (peptide sequence: VNHPNIVK, peptide start residue: 84)	-1.73
UniProt P06728 (peptide sequence: LQLTPYIQR, peptide start residue: 155)	0.346
UniProt P16331 (peptide sequence: RKQFADIAYNYR, peptide start residue: 158)	-0.336

Target	log2 fold change
UniProt O35488 (peptide sequence: YELIKYDVEKDEPVR, peptide start residue: 394)	0.821
UniProt P31938 (peptide sequence: VSHKPSGLVMAR, peptide start residue: 85)	-0.899
UniProt O54988 (peptide sequence: WSSNFKDFLR, peptide start residue: 261)	-3.04
UniProt P09813 (peptide sequence: THEQLTPLVR, peptide start residue: 68)	0.46
UniProt Q9R233 (peptide sequence: GKGHLLLAATPGLAGR, peptide start residue: 215)	-1.39
UniProt Q61161 (peptide sequence: GLHHLHSQGK, peptide start residue: 123)	-1.65
UniProt Q3U214 (peptide sequence: YFLEMQDKLER, peptide start residue: 260)	0.698
UniProt P31750 (peptide sequence: HPFLTALK, peptide start residue: 209)	-1.6
UniProt Q9DCZ4 (peptide sequence: TQLEENISQLR, peptide start residue: 58)	0.253
UniProt Q9WVD5 (peptide sequence: TYSQVGFR, peptide start residue: 54)	-1.35
UniProt P05132 (peptide sequence: CGKEFTEF, peptide start residue: 344)	2.36
UniProt P24456 (peptide sequence: RVQQEIDAVIGQVR, peptide start residue: 333)	-0.553
UniProt Q8C878 (peptide sequence: LPEHCIEYVR, peptide start residue: 245)	0.505
UniProt Q9DBM2 (peptide sequence: VGIPVVAVESDPKQLDTAKK, peptide start residue: 317)	0.344
UniProt Q9DCN1 (peptide sequence: AIAHQLIK, peptide start residue: 446)	-0.997
UniProt Q62393 (peptide sequence: GWQDVTATNAYK, peptide start residue: 125)	0.581
UniProt P35917 (peptide sequence: VLGHGAFGK, peptide start residue: 850)	1.38
UniProt Q924L1 (peptide sequence: NLISYVVTK, peptide start residue: 55)	0.543
UniProt Q9D8V0 (peptide sequence: SSSDMPETITSR, peptide start residue: 62)	-1.22
